Calls of active or inactive are those of the source. Rule for the calls: active = hit-call score of the fitted dose curve at least 0.9, where 1 is the maximum; inactive = score below 0.9.

Read-out in assay [1]: Monokine induced gamma interferon (MIG), CXCL9 (gene 4283)
Put plainly: BSK_hDFCGF_MIG: BioMAP Diversity Plus: hDFCGF Assay for Monokine induced gamma interferon (MIG) Biomarker Activity (AID 2283063). As to conditions: primary human foreskin fibroblasts; actives raise or lower the signal. In short, it runs like this: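 MIG signal, determined by ELISA, reflects 24 h chemical exposure of human skin primary fibroblasts. DMSO serves as negative control and baseline.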

Read-out in assay [2]: Matrix Metallopeptidase 1 (MMP1), MMP1 (gene 4312)
Put plainly: BSK_hDFCGF_MMP1: BioMAP Diversity Plus: hDFCGF Assay for Matrix Metallopeptidase 1 (MMP1) Biomarker Activity (AID 2283064). As to conditions: primary human foreskin fibroblasts; actives raise or lower the signal. The gist of the method:
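Primary human foreskin fibroblasts in the hDFCGF system were dosed with test chemical, and MMP1 was measured by ELISA 24 h later. Values come from bidirectional curve fitting against the DMSO baseline.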

Read-out in assay [3]: Vascular cell adhesion molecule 1 (VCAM1), VCAM1 (gene 7412)
Description: BSK_hDFCGF_VCAM1: BioMAP Diversity Plus: hDFCGF Assay for Vascular cell adhesion molecule 1 (VCAM1) Biomarker Activity (AID 2283065).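 For AC50: VCAM-1 protein level quantified by ELISA after 24 h chemical exposure.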 To be noted: primary human foreskin fibroblasts; actives raise or lower the signal. The gist of the method: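 Cells are dosed, cultured for 24 h, then VCAM-1 is quantified by ELISA; signal increases and decreases are both fitted relative to DMSO.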

Read-out in assay [4]: Plasminogen activator inhibitor-1 (PAI1), SERPINE1 (gene 5054)
Put plainly: BSK_hDFCGF_PAI1: BioMAP Diversity Plus: hDFCGF Assay for Plasminogen activator inhibitor-1 (PAI1) Biomarker Activity (AID 2283066). To be noted: primary human foreskin fibroblasts; actives raise or lower the signal. The gist of the method:
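Human foreskin fibroblasts in the hDFCGF system were dosed with compound for 24 h; PAI-1 was quantified by ELISA. Bidirectional curve fitting used DMSO as negative control and baseline.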

Read-out in assay [5]: Intercellular Adhesion Molecule 1 (ICAM1), ICAM1 (gene 3383)
Description: BSK_KF3CT_ICAM1: BioMAP Diversity Plus: KF3CT Assay for Intercellular Adhesion Molecule 1 (ICAM1) Biomarker Activity (AID 2283067). To be noted: primary human keratinocytes with fibroblasts; actives raise or lower the signal. In short, it runs like this: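 Dose the keratinocyte/fibroblast co-culture, wait 24 h, measure ICAM-1 by ELISA, then fit increases or decreases against DMSO. Cytotoxicity is checked in parallel cultures by SRB total-protein staining.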

Read-out in assay [6]: Interferon-gamma inducible Protein 10 (IP10), CXCL10 (gene 3627)
Put plainly: BSK_KF3CT_IP10: BioMAP Diversity Plus: KF3CT Assay for Interferon-gamma inducible Protein 10 (IP10) Biomarker Activity (AID 2283068). As to conditions: primary human keratinocytes with fibroblasts; actives raise or lower the signal. In short, it runs like this:
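In a primary skin co-culture of keratinocytes and fibroblasts, IP-10 is quantified by ELISA at 24 h after dosing. SRB staining of parallel wells monitors overt toxicity. Curves are fitted both directions against DMSO.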

The nature of assay [7]: BSK_KF3CT_SRB: Viability Assessment in the BioMAP Diversity Plus: KF3CT Assay (AID 2283069). As to conditions: primary human keratinocytes with fibroblasts. In short, it runs like this: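 Human primary keratinocyte plus foreskin fibroblast co-culture exposed to chemicals for 24 h. Total protein measured by 0.1% sulforhodamine B staining after 10% TCA fixation, read at 560 nm; bidirectional fitting versus DMSO baseline.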

Read-out in assay [8]: Interleukin-1 alpha (IL1a), IL1A (gene 3552)
Description: BSK_KF3CT_IL1a: BioMAP Diversity Plus: KF3CT Assay for Interleukin-1 alpha (IL1a) Biomarker Activity (AID 2283070). To be noted: primary human keratinocytes with fibroblasts; actives raise or lower the signal. The gist of the method:
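Human keratinocyte plus foreskin fibroblast primary co-culture, sampled 24 h after chemical dosing. IL-1a measured by ELISA; responses fitted bidirectionally against DMSO baseline (negative control), so gain or loss of signal both count.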

Read-out in assay [9]: TIMP metallopeptidase inhibitor 2 (TIMP2), TIMP2 (gene 7077)
Put plainly: BSK_KF3CT_TIMP2: BioMAP Diversity Plus: KF3CT Assay for TIMP metallopeptidase inhibitor 2 (TIMP2) Biomarker Activity (AID 2283071). As to conditions: primary human keratinocytes with fibroblasts; actives raise or lower the signal. The gist of the method: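 Human primary keratinocyte/foreskin fibroblast co-culture dosed with chemical and sampled at 24 h. TIMP-2 levels quantified by ELISA; bidirectional fitting against DMSO negative control as baseline.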

Read-out in assay [10]: C-C motif chemokine 2 (Homo sapiens) (UniProt P13500)
Description: BSK_KF3CT_MCP1: BioMAP Diversity Plus: KF3CT Assay for Monocyte Chemoattractant Protein 1 (MCP1/CCL2) Biomarker Activity (AID 2283073). To be noted: primary human keratinocytes with fibroblasts; actives raise or lower the signal. The gist of the method:
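Keratinocytes and foreskin fibroblasts were co-cultured, dosed with chemical, and sampled 24 h later. MCP-1 was quantified by ELISA, and the endpoint was analyzed with bidirectional fitting using DMSO as negative control.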

Read-out in assay [11]: Matrix Metallopeptidase 9 (MMP9), MMP9 (gene 4318)
Put plainly: BSK_KF3CT_MMP9: BioMAP Diversity Plus: KF3CT Assay for Matrix Metallopeptidase 9 (MMP9) Biomarker Activity (AID 2283074).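 For AC50: MMP9 protein level quantified by ELISA in the co-culture.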 As to conditions: primary human keratinocytes with fibroblasts; actives raise or lower the signal. In short, it runs like this:
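Keratinocyte plus foreskin fibroblast human primary skin co-culture was dosed with chemical and MMP-9 was quantified by ELISA 24 h later. Bidirectional curve fitting used DMSO as negative control and activity baseline.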

Read-out in assay [12]: urokinase plasminogen activator (uPA), PLAU (gene 5328)
Put plainly: BSK_KF3CT_uPA: BioMAP Diversity Plus: KF3CT Assay for urokinase plasminogen activator (uPA) Biomarker Activity (AID 2283075). To be noted: primary human keratinocytes with fibroblasts; actives raise or lower the signal. The gist of the method: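 Human keratinocyte plus foreskin fibroblast primary co-culture exposed to chemical for 24 h. uPA levels were quantified by ELISA, and activity was fitted bidirectionally against a DMSO negative-control baseline.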

Read-out in the next assay: CD40, CD40 (gene 958)
Description: BSK_LPS_CD40: BioMAP Diversity Plus: LPS Assay for CD40 Biomarker Activity (AID 2283076). To be noted: primary human HUVEC with PBMC; actives raise or lower the signal. In short, it runs like this:
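CD40 signal, measured by ELISA, is fitted in both directions relative to DMSO vehicle. The system is an LPS-driven human vascular primary co-culture of endothelial cells and PBMC, sampled 24 h after compound addition.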

Read-out in assay [13]: E-selectin (Homo sapiens) (UniProt P16581)
Put plainly: BSK_LPS_Eselectin: BioMAP Diversity Plus: LPS Assay for Eselectin Biomarker Activity (AID 2283077). As to conditions: primary human HUVEC with PBMC; actives raise or lower the signal. The gist of the method: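 Signal of E-selectin, detected by ELISA, served as the endpoint; cells were umbilical vein endothelium with PBMC, read 24 h after treatment. DMSO defined baseline, and both increases and decreases were fitted.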

Read-out in assay [14]: Interleukin-8 (IL8), CXCL8 (gene 3576)
Description: BSK_LPS_IL8: BioMAP Diversity Plus: LPS Assay for Interleukin-8 (IL8) Biomarker Activity (AID 2283078). As to conditions: primary human HUVEC with PBMC; actives raise or lower the signal. The gist of the method:
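Endothelial cells and PBMC from human donors are co-cultured, treated with chemicals and LPS, then assayed for IL-8 by ELISA after 24 h. Parallel SRB staining (0.1% SRB after 10% TCA fixation, 560 nm) flags cytotoxicity.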

Assay [15] in a line: BSK_LPS_SRB: Viability Assessment in the BioMAP Diversity Plus: LPS Assay (AID 2283079).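 Note: total protein by sulforhodamine B absorbance as a cytotoxicity measure; measured one day after compound addition.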 As to conditions: primary human HUVEC with PBMC. In short, it runs like this:
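Overt cytotoxicity was gauged by sulforhodamine B total-protein staining in a primary human vascular endothelial and mononuclear cell co-culture 24 h post-dosing. Activity was fitted in both directions relative to DMSO.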

Read-out in assay [16]: Interleukin-1 alpha (IL1a), IL1A (gene 3552)
Description: BSK_LPS_IL1a: BioMAP Diversity Plus: LPS Assay for Interleukin-1 alpha (IL1a) Biomarker Activity (AID 2283080). As to conditions: primary human HUVEC with PBMC; actives raise or lower the signal. In short, it runs like this: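 Measured: IL-1 alpha via ELISA at 24 h in LPS-activated human umbilical vein endothelium–PBMC co-culture. Baseline: DMSO, bidirectional fitting.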

Read-out in assay [17]: Monocyte Chemoattractant Protein-1 (MCP1), CCL2 (gene 6347)
Description: BSK_LPS_MCP1: BioMAP Diversity Plus: LPS Assay for Monocyte Chemoattractant Protein-1 (MCP1) Biomarker Activity (AID 2283081). To be noted: primary human HUVEC with PBMC; actives raise or lower the signal. The gist of the method: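 LPS-stimulated HUVEC/PBMC co-culture; chemical, 24 h; MCP-1 by ELISA; bidirectional fit vs DMSO; cytotoxicity via SRB (0.1% stain, 10% TCA fix, 560 nm) in parallel wells.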

A short description of assay [18]: BSK_LPS_PGE2: BioMAP Diversity Plus: LPS Assay for Prostaglandin E2 (PGE2) Biomarker Activity (AID 2283082).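 For AC50: secreted prostaglandin E2 measured by ELISA in LPS-stimulated co-culture.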 As to conditions: primary human HUVEC with PBMC; actives raise or lower the signal. In short, it runs like this:
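HUVEC plus PBMC co-culture stimulated with LPS; secreted PGE2 quantified by ELISA 24 h after chemical dosing. Activity fitted bidirectionally against DMSO as negative control and baseline; parallel SRB total-protein staining served as cytotoxicity check.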

Sequence of E-selectin (Homo sapiens) (P16581 whole entry, looked up): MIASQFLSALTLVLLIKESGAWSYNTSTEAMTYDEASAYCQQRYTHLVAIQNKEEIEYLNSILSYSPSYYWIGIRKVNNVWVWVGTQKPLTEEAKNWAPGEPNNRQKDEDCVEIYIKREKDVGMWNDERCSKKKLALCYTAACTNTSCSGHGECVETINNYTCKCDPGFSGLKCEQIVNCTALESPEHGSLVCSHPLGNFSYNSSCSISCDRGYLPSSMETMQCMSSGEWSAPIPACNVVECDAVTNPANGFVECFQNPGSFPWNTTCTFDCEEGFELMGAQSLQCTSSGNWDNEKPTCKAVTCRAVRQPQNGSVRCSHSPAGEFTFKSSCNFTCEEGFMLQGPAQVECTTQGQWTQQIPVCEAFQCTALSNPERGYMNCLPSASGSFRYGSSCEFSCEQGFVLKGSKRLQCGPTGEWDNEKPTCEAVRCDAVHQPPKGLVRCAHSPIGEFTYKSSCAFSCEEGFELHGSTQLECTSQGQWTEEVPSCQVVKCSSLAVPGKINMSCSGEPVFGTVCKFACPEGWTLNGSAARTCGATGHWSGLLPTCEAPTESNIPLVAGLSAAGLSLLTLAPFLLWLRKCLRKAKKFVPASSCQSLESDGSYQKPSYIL

Regarding `OC[C@H]1O[C@@H]2O[C@H]3[C@H](O)[C@@H](O)[C@@H](O[C@H]4[C@H](O)[C@@H](O)[C@@H](O[C@H]5[C@H](O)[C@@H](O)[C@@H](O[C@H]6[C@H](O)[C@@H](O)[C@@H](O[C@H]7[C@H](O)[C@@H](O)[C@@H](O[C@H]1[C@H](O)[C@H]2O)O[C@@H]7CO)O[C@@H]6CO)O[C@@H]5CO)O[C@@H]4CO)O[C@@H]3CO`, the outcome in assay [1], in [2], in assay [3], in [4], in [5] and in assay [6] was inactive. In addition, the outcome in assay [7], in [8], in assay [9], in assay [10], in [11] and in assay [12] was inactive. Also, the outcome is “inactive” with CD40, CD40 (gene 958); “inactive” in [13]; “inactive” in assay [14]; “inactive” in [15]; “inactive” in assay [16]; “inactive” in [17]. In addition, in [18], the result was inactive.

With `CCCCOC(=O)c1ccccc1`, the outcome in assay [1], in [2], in assay [3], in assay [4], in assay [5] and in assay [6] was inactive. Also, the result in assay [7], in assay [8], in [9], in assay [10], in assay [11] and in [12] was inactive. In addition, the outcome is “inactive” with CD40, CD40 (gene 958); “inactive” in [13]; “inactive” in assay [14]; “inactive” in assay [15]; “inactive” in assay [16]; “inactive” in [17]. For the same molecule, the result in assay [18] was inactive.

As for `CCc1ccc(O)c(C(C)(C)C)c1`, the AC50 is 32.6 µM (active) in assay [1]; 31.8 µM (active) in assay [2]; 30.4 µM (active) in assay [3]; 28.1 µM (active) in assay [4]; 31.2 µM (active) in assay [5]; 36.8 µM (active) in assay [6]. Further, the AC50 in assay [7] is 35.7 µM (active); in [8], 30.5 µM (active); in [9], 36.5 µM (active); in assay [10], 36.8 µM (active); in assay [11], 34.7 µM (active); in [12], 35.3 µM (active). The AC50 in assay [15] was 32 µM (active); in assay [18], 25.3 µM (active). Besides, the outcome was “inactive” with CD40, CD40 (gene 958); “inactive” in [13]; “inactive” in assay [14]; “inactive” in assay [16]; “inactive” in assay [17].

The term AC50 denotes the midpoint of the concentration-response curve, whichever way the signal moves.

These data come from PubChem BioAssay (EPA / NIEHS).
